Bioassay records (PubChem)
Hits are enriched below; roughly 9.9% of the tested compounds scored in any of these assays.
ALDH1A1 block: inhibitors of human aldehyde dehydrogenase 1A1. P00352. Purified ALDH1A1, NADH fluorescence, propionaldehyde substrate. Potency, µM (top dose mostly 75.3 µM), without a hit: top-dose activity, negative = inhibition, hits mostly inhibitors. 220,000 tested, 7.3% active;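 also: plate controls were no enzyme wells and a reference inhibitor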
Tau FP inhib: tau fibrillization inhibition (FP); P10636; K18 P301L tau heparin fibrillization, Alexa594 FP, 6 h; Potency, µM (doses to about 57.7 µM), without a hit: at the top dose activity, negative = inhibition, most hits filed as inhibitors; 280,000 tested, 0.39% active; AID 1468; active = well fitted curve in the direction sought with a large enough effect; inconclusive = small, poorly fitted or top-dose-only effect, or another doubt; inactive = no such curve, though single readings can be large; an effect the other way counts as inactive or inconclusive; also: nearly all actives have a fitted effect of over 55% in size
Target sequence (P10636 561-689 P618L limits assumed): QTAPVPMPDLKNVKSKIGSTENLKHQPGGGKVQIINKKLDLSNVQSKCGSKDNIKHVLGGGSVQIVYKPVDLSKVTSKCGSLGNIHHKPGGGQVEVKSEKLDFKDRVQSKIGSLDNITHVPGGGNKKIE
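Human K18 P301L fragment (15 uM unlabeled plus 0.24 uM Alexa 594-labeled) in 100 mM sodium acetate pH 7 with compound, aggregation induced by 20 uM heparin for 6 hr at 37 C. ThT (30 uM) added for 1 hr, then Alexa 594 FP read.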
JMJD2E inh: blocks human JMJD2E demethylase activity. B2RXH2. JMJD2E catalytic domain, FDH-coupled NADH fluorescence (FDH is formaldehyde dehydrogenase). Potency, µM (top dose mostly 57.1 µM), inactives show at the highest dose activity change, negative = inhibition, hits mostly inhibitors. AID 2147. 230,000 tested, 1.6% active;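 also: 0% = wells with enzyme and -100% = buffer wells without enzyme; nearly all actives have a fitted effect of over 50% in size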
Target sequence (B2RXH2 1-337 limits assumed): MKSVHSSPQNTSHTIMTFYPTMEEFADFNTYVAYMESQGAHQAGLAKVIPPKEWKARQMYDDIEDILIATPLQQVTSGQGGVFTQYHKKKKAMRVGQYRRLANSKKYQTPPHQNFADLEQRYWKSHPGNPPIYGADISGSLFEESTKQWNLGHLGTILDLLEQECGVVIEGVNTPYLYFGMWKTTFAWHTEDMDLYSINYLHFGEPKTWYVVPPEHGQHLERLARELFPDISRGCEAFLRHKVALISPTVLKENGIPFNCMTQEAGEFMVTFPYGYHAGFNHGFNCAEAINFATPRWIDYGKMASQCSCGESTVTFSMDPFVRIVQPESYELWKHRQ
HPGD inh: blocks human HPGD enzyme activity. purified HPGD, NADH fluorescence kinetic, PGE2 substrate. Potency, µM, inactives show at the top dose activity change, negative = inhibition, actives largely listed as inhibitors. 150,000 tested, 4.3% active. AID 894
Target sequence (P15428 whole entry, looked up): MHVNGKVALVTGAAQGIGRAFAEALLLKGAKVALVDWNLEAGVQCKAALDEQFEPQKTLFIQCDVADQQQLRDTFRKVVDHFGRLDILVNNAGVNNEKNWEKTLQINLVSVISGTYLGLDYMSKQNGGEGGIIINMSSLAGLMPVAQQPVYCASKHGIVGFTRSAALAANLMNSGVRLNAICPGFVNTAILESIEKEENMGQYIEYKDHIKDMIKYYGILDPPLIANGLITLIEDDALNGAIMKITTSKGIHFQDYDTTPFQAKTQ
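20 nM HPGD preincubated 15 min at room temperature with compound in 50 mM Tris-HCl pH 8, 0.01% Tween 20. Started with 1 mM NAD+ and 30 uM prostaglandin E2; NADH fluorescence (360/450 nm) read 5 times over 30-s intervals, last minus first.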
Tau fluor counter: counter-screen for tau fibril formation inhibitors; tau K18 P301L Alexa594 fluorescence, heparin fibrillization; Potency, µM (doses to about 57.7 µM), inactives show at the highest dose activity change, negative = decrease; AID 1463; 280,000 tested, 0.93% active; active = well fitted curve in the direction sought with a large enough effect; inconclusive = small, poorly fitted or top-dose-only effect, or another doubt; inactive = no such curve, though single readings can be large; an effect the other way counts as inactive or inconclusive; also: nearly all actives have a fitted effect of over 55% in size
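Human tau K18 P301L (15 uM unlabeled, 0.24 uM Alexa 594-labeled) in 100 mM sodium acetate pH 7 with 20 uM heparin, 6 hr at 37 C. ThT 30 uM added, 1 hr ambient; Alexa 594 FP and total fluorescence read at 555/632 nm.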
Tau ThT inhib: inhibitors of human tau fibril formation, thioflavin T binding; AID 1460; Potency, µM (top dose mostly 57.4 µM), without a hit: top-dose activity, negative = inhibition, usual class: inhibitors; 270,000 tested, 2.1% active; P10636; recombinant tau K18 P301L (four-repeat tau fragment), heparin-induced fibrillization, ThT fluorescence; active = well fitted curve in the direction sought with a large enough effect; inconclusive = small, poorly fitted or top-dose-only effect, or another doubt; inactive = no such curve, though single readings can be large; an effect the other way counts as inactive or inconclusive; also: nearly all actives have a fitted effect of over 55% in size
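K18 P301L tau (15 uM + 0.24 uM Alexa 594-tagged), heparin 20 uM, NaOAc pH 7, 6 h 37 C; ThT 30 uM, 1 h RT, ex 450/em 510 nm.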
Active calls of the source: *; ? = inconclusive; · = no result given; [ ] = another dose, or the depositor's remark. Unless noted, calls follow the shape of the dose curve; as a rule, active = well fitted inhibition curve with a large enough effect (not every such curve was filed as active); inconclusive = small, poorly fitted or top-dose-only effect, or another doubt; inactive = no such curve, though single readings can be large or run the other way. Unless noted, % is scaled to controls: 0 for no effect and ±100 for the full control effect; potency is read from the fitted curve at half-maximal effect.

SMILES	ALDH1A1 block	Tau FP inhib	JMJD2E inh	HPGD inh	Tau fluor counter	Tau ThT inhib
O=C(Cn1ncc(Cl)c(Cl)c1=O)N1CCN(S(=O)(=O)c2ccc3ccccc3c2)CC1	20µM*	-12.2%	5.7%	·	-11.7%	?
CCCCNC(=O)C(C#N)c1nc2ccccc2nc1N1CCN(c2ccccc2F)CC1 (stereo unspecified)	6.5%	13.2%	31.6µM*	-3.4%	-21.5%	?
CCN1c2cc(C)ccc2-n2cccc2C12CCN(C(=O)Nc1cc(OC)c(OC)c(OC)c1)CC2	·	?	·	·	-26.3%	-10.5%
Cc1ccc(C(=O)Nc2ccon2)cc1S(=O)(=O)N1CCCC1	?	-3.2%	-4.6%	-27.9%	0.2%	6.0%
CC(=O)OC[C@@H]1O[C@H](CCO/N=C(\C)CCN2CCCCc3nc(C)c(C)cc32)C=C[C@@H]1OC(C)=O	-4.2%[13.5 µM]	2.9%[11.6 µM]	·	·	-22.3%[11.6 µM]	-16.2%[11.5 µM]
C/C=C\C1=C(CO)C(=O)[C@@H]2OC2C1=O (stereo partly specified)	0.708µM*	?	·	·	?	3.55µM*
O=C(N=NC(=O)c1ccc2c(O)n(C3CCCCC3)c(O)c2c1)c1cccnc1	2.24µM*	-7.6%	-4.0%	-17.0%	-17.6%	-9.3%
CC(=O)CSc1nnc2[nH]c(=O)cc(N)n12	·	-1.0%	·	·	4.6%	1.4%
COc1ccc(-n2c(SCC(N)=O)nc3nc4c(cc3c2=O)COC(C)(C)C4)cc1	3.55µM*	-2.2%	-17.8%	-22.8%	-8.0%	-14.3%
c1ccc2sc(SSc3nc4ccccc4s3)nc2c1	0.251µM*	·	·	10µM*	·	·
COc1cc(C)ccc1S(=O)(=O)n1nc(C)cc1C	-3.3%	2.0%	-1.3%	·	-5.7%	1.8%
COC(=O)c1ccc(NC(=O)c2cc3cc4ccc(OC)c(Cl)c4nc3s2)cc1	·	1.7%	·	·	2.5%	?
Cc1cc(N)n(-c2ccc([N+](=O)[O-])cc2)n1	5.9%	0.6%	7.6%	·	-2.9%	-4.2%
COC(=O)[C@@]1(Cc2ccccc2)[C@H]2c3cc(C(=O)N4CCCC4)n(Cc4ccc(OC)c(OC)c4)c3C[C@H]2CN1C(=O)c1ccccc1	-3.9%	-2.0%	-7.4%	-3.8%	-11.2%	?
COc1ccc(-n2cc3c(c2-c2cccc(Br)c2)c(=O)n(C)c(=O)n3C)cc1OC	·	-9.8%	·	·	-6.0%	-1.0%
Cc1ccc(NC(=S)NNC(=O)c2cccc([N+](=O)[O-])c2)cc1Cl	·	4.5%	-3.4%	·	?	?
CCOC(=O)c1cnn(-c2nc(SC)nc3sc4c(c23)CCCC4)c1N	1.12µM*	-3.5%	-14.7%	-10.1%	-21.3%	-9.9%
C/C(=N\NC(=O)CC#N)C1COc2ccccc2O1 (stereo unspecified)	5.1%	-7.6%	-0.9%	·	-12.8%	-11.3%
COc1ccc(N2CCN(C(=O)CSc3nnc4n3C(C)(C)Cc3ccccc3-4)CC2)cc1	22.4µM*	3.3%	2.6%	-13.8%	-7.7%	-5.1%
CCOC(=O)c1cnn2c(C(F)(F)F)cc(-c3ccccc3)nc12	-9.7%	1.4%	?	?	-6.2%	2.9%
Cc1ccc(CNC(=O)C(=O)NCC(c2cccs2)S(=O)(=O)c2cccs2)cc1 (stereo unspecified)	·	-10.6%	·	·	-24.2%	0.4%
N#C/C(=N\Nc1ccc(S(=O)(=O)N2CCOCC2)cc1)C(N)=S	3.16µM*	-0.2%	3.6%	·	-16.8%	?
COc1ccccc1C1CCN(Cc2cccc([N+](=O)[O-])c2)CC1	·	-1.4%	0.6%	·	-10.5%	-8.6%
COc1ccc(C2C(C(=O)NCC3CCCO3)CCC(=O)N2c2ccc3c(c2)OCO3)cc1 (stereo unspecified)	14.1µM*	4.1%	-4.4%	4.6%	1.9%	1.2%
COc1ccc(N2CCN(CCCNC(=O)c3c(C)nn(-c4ccc(F)cc4)c3-n3cccc3)CC2)cc1	·	4.0%	·	·	-16.4%	?
SMILES	ALDH1A1 block	Tau FP inhib	JMJD2E inh	HPGD inh	Tau fluor counter	Tau ThT inhib
FC(F)(F)c1nc(NCC2CCCO2)c2nnn(Cc3ccccc3Cl)c2n1 (stereo unspecified)	-8.9%	-3.9%	4.6%	·	0.3%	7.6%
O=C1c2ccccc2C(O)N1Cc1ccc2c(c1)OCO2 (stereo unspecified)	3.7%	1.3%	-13.4%	15.8µM*	-1.5%	-0.6%
COCC1CCCN(Cc2cn(-c3ccccc3)nc2-c2ccc3c(c2)OCO3)C1 (stereo unspecified)	19.7%	-3.9%	-37.8%	·	-1.3%	3.3%
Clc1ccc(-c2ccc(/C=N/Nc3nncc(-c4ccccc4)n3)o2)cc1	1.0%	-2.7%	2.9%	-14.1%	-27.1%	2.24µM*
COC(=O)C(CCSC)NC(=O)c1cc2c(n(-c3ccc(C)cc3)c1=O)CC(C)(C)CC2=O (stereo unspecified)	·	2.6%	·	·	-18.4%	-16.5%
O=C1c2ccccc2C(=O)N1CCCc1c[nH]c2ccc(Cl)cc12	4.3%	-14.4%	2.8%	-9.7%	11.2µM*[quencher]	-18.1%
Cc1ccc(-c2noc(-c3cccnc3NCc3ccco3)n2)cc1	·	?	·	·	-20.8%	7.6%
CC(C)(C)c1ccc(C(=O)Nc2cccc([N+](=O)[O-])c2)cc1	?	?	-5.3%	-15.3%	7.94µM*[quencher]	?
O=C1C(Cc2cccc([N+](=O)[O-])c2)SC(=Nc2ccccc2)N1c1ccccc1 (stereo unspecified)	-10.4%	1.4%	1.7%	-9.7%	-17.4%	-5.8%
Cc1ccc(C)c(C2=NNC(=NCc3ccccc3)SC2)c1	17.8µM*	-7.1%	-10.1%	·	-10.9%	?
COc1ccc(CNc2ncncc2-c2ccccc2Cl)c(OC)c1	?	5.3%	-26.1%	-13.0%	-4.0%	-12.7%
Cn1c(=O)n(C)c2cc(NS(=O)(=O)c3ccc4c(c3)CCCC4)ccc21	1µM*	2.7%	4.3%	-2.1%	-20.6%	-9.7%
CCC(c1nnnn1C1CCCC1)N1CCC(C(N)=O)CC1 (stereo unspecified)	?	-4.0%	-5.1%	·	-1.9%	-1.3%
Cc1ccc(S(=O)(=O)O[C@@H]2[C@H]([C@@H]3COC(C)(C)O3)O[C@H]3OC(C)(C)O[C@@H]32)cc1	-2.3%[13.5 µM]	·	·	-5.8%	·	·
O=C1ON=C(c2ccccc2)/C1=C\c1ccco1	?	-7.5%	-10.9%	·	-16.5%	?
O=Cc1ccc(-c2cccc(C(=O)O)c2)o1	59.8%	1.2%	?	·	-1.9%	-1.9%
O=C(c1ccc2c(c1)N(Cc1ccc(Cl)cc1)C(=O)c1ccccc1S2(=O)=O)N1CCCC1	·	3.8%	·	·	-17.2%	-17.2%
Nc1c(Cl)cc2c(c1Oc1ccccc1)C(=O)c1ccccc1C2=O	-8.1%	6.7%	2.8%	-19.4%	14.1µM*[quencher]	?
C=CCN1C(=O)C(O)(CC(=O)c2ccco2)c2cc(Br)ccc21 (stereo unspecified)	7.94µM*	-6.6%	0.8%	·	-3.5%	-10.1%
O=C(c1cc(O)c(O)c([N+](=O)[O-])c1)c1ccccc1F	12.6µM*	3.9%	11.2µM*	14.1µM*	-20.5%	?
COc1ccc(OC(=O)c2nc(SCc3ccccc3F)ncc2Cl)cc1	·	-8.2%	·	·	-19.7%	?
